In ChEMBL document CHEMBL3433997, “St. Jude Leishmania screening dataset” (2016):

How the values were obtained:
Assay type in all cases: functional
[1] = biological target: Solute carrier family 2, facilitated glucose transporter member 1 (Homo sapiens) (UniProt P11166); assay: ST_JUDE_LEISH: Cytotoxicity at 2uM final concentration against transgenic Leishmania Mexicana promastigotes LmGLUT1 that are glucose transport deficient and complemented with the human glucose transporter GLUT1. Activity is measured by DNA content using SYBR green in vitro
[2] = biological target: Hexose transporter 1 (Plasmodium falciparum) (UniProt O97467); assay: ST_JUDE_LEISH: Cytotoxicity at 2uM final concentration against transgenic Leishmania Mexicana promastigotes LmPfHT that are glucose transport deficient and complemented with the Plasmodium falciparum hexose transporter. Activity is measured by DNA content using SYBR green in vitro
[3] = biological target: Glucose transporter (Leishmania mexicana) (UniProt O61059); assay: ST_JUDE_LEISH: Cytotoxicity at 2uM final concentration against transgenic Leishmania Mexicana promastigotes LmGT2 that are glucose transport deficient and complemented with the L. Mexicana glucose transporter 2. Activity is measured by DNA content using SYBR green in vitro

Solute carrier family 2, facilitated glucose transporter member 1 (Homo sapiens), sequence (P11166 whole entry): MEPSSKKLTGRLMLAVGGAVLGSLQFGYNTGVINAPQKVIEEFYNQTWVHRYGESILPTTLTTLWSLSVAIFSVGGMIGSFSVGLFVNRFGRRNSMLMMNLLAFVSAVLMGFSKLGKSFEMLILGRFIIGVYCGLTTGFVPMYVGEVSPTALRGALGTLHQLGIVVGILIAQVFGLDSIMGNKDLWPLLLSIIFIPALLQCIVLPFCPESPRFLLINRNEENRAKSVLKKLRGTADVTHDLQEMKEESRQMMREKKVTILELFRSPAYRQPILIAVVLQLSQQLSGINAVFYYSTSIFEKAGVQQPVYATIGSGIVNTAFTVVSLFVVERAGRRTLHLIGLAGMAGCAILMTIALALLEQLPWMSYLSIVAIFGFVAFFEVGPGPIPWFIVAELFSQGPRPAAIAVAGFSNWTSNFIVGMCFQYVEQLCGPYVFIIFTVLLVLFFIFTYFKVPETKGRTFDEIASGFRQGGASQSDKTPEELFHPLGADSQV

Structure (SMILES) | inhibition [1] [%] | inhibition [2] [%] | inhibition [3] [%]
CC(C)Cc1cn(-c2nc(-c3nc4ccccc4[nH]3)cs2)c2cc(Cl)ccc12 | 6.36 | 6.84 | 7.38
O=[N+]([O-])c1ccc(N2CCCN(C(=S)Nc3ccc(F)cc3Br)CC2)nc1 | 1.6 | -0.77 | 1.29
O=C1CCCN1CCCNCc1cccc(-c2ccc(-c3nc4ccccc4[nH]3)s2)c1 | -0.73 | 0.07 | -0.46
CC(C)C[C@H](NC(=O)c1cc2ccccc2s1)C(=O)N[C@H]1CCN(Cc2ccc(OC3CCN(C)C3)c(Cl)c2)C1 (some centres undefined) | 1.48 | 2.37 | -0.19
CN1CCN(CCCN(Cc2cccc(-c3ccc(CNC4CCCC4)cc3)c2)C(=O)CCC2CCCC2)CC1 | 17.4 | 8.03 | 3.62
CCCc1cc(NC2CCN(C)CC2)nc(Nc2cccc(OC)c2)n1 | 8.68 | 6.18 | 6.84
CCn1cnc2c(Nc3cccc([N+](=O)[O-])c3)nc(N3CCC(N4CCCCC4)CC3)nc21 | 0.93 | 3.03 | -0.24
CCN(CCCN1CCCCC1)c1cc(C)nc(Nc2ccc(C)cc2Br)n1 | 4.17 | 4.38 | 4.15
COc1cc2nc(N3CCC(CNC(=O)c4ccc(-c5ccc(C(F)(F)F)cc5)cc4)CC3)nc(N)c2cc1OC | 2.82 | 2.34 | -0.23
CCCCCCOc1ccccc1C(=O)NCCOc1ccc(Cl)cc1 | 3.58 | -1.45 | -1.97
COc1ccc2nccc([C@@H](O)CN3CCC(NC(=O)C(c4cc5ccccc5o4)N4CCC(Cc5ccccc5)CC4)CC3)c2c1 (some centres undefined) | 5.02 | 3.03 | 2.23
CN1CCCCC1CCc1cc(C(=O)Nc2ccc(-c3ccc(O)cc3)cc2)ccc1O (centres undefined) | 1.7 | 1.76 | -0.5
COC(=O)Cc1ccc(N)c2ccccc12 | -0.85 | -0.46 | -2.13
Cc1cccc2nc(-c3ccc(-c4ccc(CNCCNC(=O)c5ccnn5C)cc4)cc3)[nH]c12 | -0.55 | 1.46 | -2.49
CCCCC(CC)CN1C(=O)C(c2ccccc2)(c2ccccc2)N=C1N (centres undefined) | -0.17 | 0.02 | 2.42
Cc1cc(NCCCN2CCCC2=O)n2c(nc3ccccc32)c1C#N | 0.96 | 3.33 | 2.22
COc1ccc(Cl)cc1N1CCN(CCCNC(=O)c2ccc(-c3nc4cc5ccccc5cc4[nH]3)c(F)c2)CC1 | 1.51 | 3.41 | 1.26

Structure (SMILES) | inhibition [1] [%] | inhibition [2] [%] | inhibition [3] [%]
OCC1CCN(Cc2ccc(-c3ccc(-c4nc5ccccc5[nH]4)cc3)cc2)CC1 | 6.11 | 5.06 | 5.45
CCNc1cc(C(=O)N[C@@H](Cc2ccccc2)[C@H](O)CNC2CCC(C(C)(C)C)CC2)cc(N2CCCC2=O)c1 (some centres undefined) | 0.78 | 1.1 | -2.55
COc1cc2c(cc1C=CC(=O)N1CCN(Cc3nc(O)c4c(C)c(C)sc4n3)CC1)OC(C)C2 (centres undefined) | 1.98 | 3.73 | 2.08
Cc1nc(C)c(CC(=O)Nc2ccc(-c3cccc(-c4nc5cc(C(F)(F)F)ccc5[nH]4)c3)cc2)s1 | 13 | 10.6 | 8.58
Cc1cc(C)cc(OCC(O)CN(Cc2cc(Cl)cc(Cl)c2)C(=O)Nc2ccc([N+](=O)[O-])cc2)c1 (centres undefined) | 4.12 | 3.99 | 5.26
Cc1ccoc1C(=O)Nc1cccc(-c2cccc(-c3nc4ccccc4[nH]3)c2)c1 | 12.3 | 6.56 | 5.58
Cc1nc(O)c2c(ccc3ccc(CN(C)c4ccc(C(=O)N[C@@H](CCC(=O)O)C(=O)O)cc4)cc32)n1 | -1.5 | -0.69 | -1.57
Cc1ccc(OC2CCN(c3ccc(C(=O)NC4CC4)cn3)CC2)cc1 | 0.24 | 2.06 | 1.55
N=C(NCCCc1ccccc1)c1cccc(C(=N)NCCCc2ccccc2)n1 | -0.39 | -1.1 | -0.17
Cc1cccc2nc(-c3ccc(-c4cccc(CN5CCN(c6ccc(C#N)cn6)CC5)c4)s3)[nH]c12 | 0.91 | -1.69 | 1.21
COc1cccc(C(=O)Nc2ccc(S(=O)(=O)c3cc4c(cc3OC)CCN(C)CC4)cc2)c1 | 1.6 | -0.4 | 1.23
COc1ccc2ncc(F)c([C@@H](O)CN3CCC(NCc4cc5c(cn4)OCCO5)CC3)c2c1 | 2.51 | 2.79 | 3.93
Cc1cccc(-c2nc(Nc3ccncc3)c3ccc([N+](=O)[O-])cc3n2)n1 | 5.77 | 7.55 | 3.86
Cn1cncc1CCN(Cc1ccc(-c2ccc(C(F)(F)F)cc2)cc1)C(=O)Cn1c(CCc2cccc(F)c2F)cc(=O)c2cccnc21 | 1.83 | 2.38 | -0.14
Cc1noc(C)c1-c1ccc2c(Nc3ccccc3C(C)(C)C)c(C(=O)NCc3ccc(OC(C)C)cc3)cnc2c1 | 3.36 | 4.36 | 5.28
COc1ccc(CCNCCCCCCNCCc2ccc(Cl)c3ccccc23)cc1OC | 0.11 | 0.21 | 2.66
